Reference: PubChem BioAssay AID602233 (National Center for Advancing Translational Sciences (NCATS), 2012)
Out of some 380,000 compounds screened, about 170 (0.045%) were called active. The call rests on the fitted dose curve; in most records, active means well fitted inhibition curve with a large enough effect; inconclusive means small, poorly fitted or top-dose-only effect; inactive means no such curve, though single readings can be large or run the other way. The full list was thinned out, with actives kept by preference.

molecular target: Phosphoglycerate kinase, glycosomal (Trypanosoma brucei brucei) (UniProt P07378); assay: qHTS Assay to Find Inhibitors of Phosphoglycerate Kinase; conditions: PGK/GAPDH coupled, Kinase-Glo luminescence, 60 min; series mostly up to 57.5 µM; activity change, negative = inhibition: at the top concentration; further: nearly all actives have a fitted effect of over 60% in size
Excerpt: Several species of the Trypanosomatidae family of parasitic protozoans cause a spectrum of diseases throughout the tropical and subtropical world. Sleeping sickness, caused by two subspecies of Trypanosoma brucei, is endemic to areas of sub-Saharan Africa, while Chagas disease, a manifestation of Trypanosoma cruzi infection, is prevalent throughout Central and South America. In addition, many species of Leishmania are responsible for a range of cutaneous and visceral diseases, causing ulcers, destructive lesions and kalaazar, a lethal infection of the viscera. Collectively, these organisms infect 30 million people worldwide (~500 million live in endemic areas), and account for ~130,000 deaths annually. Given their debilitating and prevalent nature, trypanosomatid parasites impose a heavy medical, economic and social burden on entire populations, primarily in the developing world. The problem is further exacerbated by the fact that existing treatments have progressed little in the past 50 years, and current drugs show high toxicity and poor efficacy. […] Blood-stream stages of T. brucei are entirely dependent on glycolysis as a source of ATP, and the tricarboxylic acid cycle and oxidative phosphorylation are both repressed. Glycolysis in axenically cultured T. cruzi, representing the intracellular pathogenic stage, is also essential for these parasites. […] Previous studies have shown that the glycolytic enzyme, phosphoglycerate kinase (PGK), is a viable target for drugs to kill these parasites. […] NIH Molecular Libraries Probe Production Network [MLPCN] NIH Chemical Genomics Center [NCGC] MLPCN Grant: R03 MH093212 PI Name: Malcolm Walkinshaw, University of Edinburgh
3ul of substrate/PGK buffer (columns 1,2,5-48) are dispensed into Greiner white solid bottom 1536-well assay plates; columns 3-4 receive only TEA buffer as 0x PGK controls. Compounds are then transferred via Kalypsys pin tool equipped with 1536-pin array (10nl slotted pins, V&P Scientific, San Diego, CA). Following addition of compound, 1ul of GAPDH (100nM final concentration, all columns) is added to initiate the reaction (this upstream coupling enzyme is necessary for in-well production of PGK substrate, 1,3-bisphosphoglycerate (1,3-BPG), which is unstable and not commercially available). The plates are then incubated at room temperature for 60 minutes. Kinase-Glo Plus reagent is added (2ul) and plates incubated for 10 minutes, before being transferred to a ViewLux high-throughput CCD imager (PerkinElmer) wherein single end-point measurements of luminescence are acquired using a clear filter. All reagents are diluted in an assay buffer consisting of 100mM TEA (pH 7.6), 5mM MgCl2 and 0.01% Tween-20.

Phosphoglycerate kinase, glycosomal (Trypanosoma brucei brucei), sequence (P07378 whole entry, looked up): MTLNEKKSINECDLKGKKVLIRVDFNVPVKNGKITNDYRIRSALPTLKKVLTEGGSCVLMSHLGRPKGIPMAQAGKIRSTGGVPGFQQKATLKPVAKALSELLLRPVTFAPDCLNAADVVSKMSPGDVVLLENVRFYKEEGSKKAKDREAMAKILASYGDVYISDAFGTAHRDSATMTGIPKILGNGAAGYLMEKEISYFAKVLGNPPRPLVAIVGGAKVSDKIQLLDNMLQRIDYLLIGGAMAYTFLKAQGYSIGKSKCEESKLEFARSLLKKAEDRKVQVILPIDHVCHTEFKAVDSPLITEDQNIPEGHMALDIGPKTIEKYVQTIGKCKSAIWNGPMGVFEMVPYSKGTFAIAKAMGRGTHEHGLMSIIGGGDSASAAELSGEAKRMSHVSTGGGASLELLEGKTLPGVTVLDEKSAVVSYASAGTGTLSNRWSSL

Activity change, negative = inhibition, inactive:
Cc1ccc(Nc2ccc3cc(S(=O)(=O)N4CCCCC4)ccc3n2)cc1F -1.23%, Cc1ccc(NC(=O)CSc2nc3ccccc3c3nc(CCn4cncc4C)nn23)cc1F 4.26%, NC1=NC(c2cc(F)cc(F)c2)n2c(nc3ccccc32)N1 (configuration not stated) 1.97%, CCCCc1nn2c(=O)cc(COC(=O)c3ccc(NC(=O)c4ccccc4C)cc3)nc2s1 -1.81%, CCc1ccc(CNC(=O)c2cc3cc4ccc(OC)cc4nc3o2)cc1 -5.03%, CCCN(CCC)C(=O)C(Cc1ccccc1)NS(=O)(=O)c1ccc2c(c1)c(=O)n(C)c(=O)n2C (configuration not stated) -0.144%, Cc1ccccc1CNC(=O)c1ccc(NC(=O)N2CCCCc3ccccc32)cc1 9.36%, COc1ccc(NC(=O)c2ccco2)cc1NC(=O)COc1ccc(C)c(C)c1 3.35%, CC(=O)Nc1cc(C(=O)NCc2ccc(F)cc2Cl)ccc1Sc1ccc(Cl)cc1 8.65%, O=C(CSc1n[nH]c(-c2ccccc2)n1)N1CCCCC1 -1.92%, O=C(Nc1ccc(F)cc1F)c1cnn(-c2ccc(F)cc2)c1-n1cccc1 -3.35%, COc1ccc(-c2noc(CSc3nnc(-c4ccccc4)n3-c3ccc(F)cc3)n2)c(OC)c1 -0.281%, Cc1ccc(-c2nnc3c4ccccc4c(C)nn23)cc1NC(=O)c1cccc(Br)c1 7.56%, Cc1ccc(O)c(NC(=O)CCS(=O)(=O)c2nc(-c3ccc4c(c3)OCO4)cc(C(F)(F)F)n2)c1 -6.86%, COc1ccc(-c2cn3c(n2)sc2cc(C(=O)Nc4ccc(F)cc4)ccc23)cc1 -9.23%, COc1ccc(-c2nc3nc(C)cc(C)n3c2Nc2c(C)cccc2C)cc1 -1.29%, O=C(NCCCO)C(=O)Nc1c2c(nn1-c1ccccc1)CSC2 13.6%, CSc1ccc(CCNC(=O)c2cc(C)nc3c2c(C)nn3-c2cccc(F)c2)cc1 -6.82%, COc1cc(C(=O)NCC(c2ccc(Cl)cc2)N2CCOCC2)cc(OC)c1OC (configuration not stated) 1.64%, O=C(CSc1ncc(CO)n1Cc1ccc(F)cc1)NCc1ccco1 -6.21%

outcome, inactive:
CCCNC(=O)c1ccc2c(c1)ncn2-c1ccc(C)cc1C, Cc1cc(Br)ccc1NC(=O)Cn1cnc2sc(C)c(S(=O)(=O)N3CCN(C)CC3)c2c1=O, O=C(CCC(=O)N1CC2CCCN2c2ccccc21)NCc1ccccc1Cl (configuration not stated), CC(C)Cn1c(=O)c2ccccc2n2c(CCC(=O)N3CCN(c4cccc(Cl)c4)CC3)nnc12, Cc1ccccc1OCc1ccc(-c2nc(C#N)c(N3CCCCC3)o2)o1, Cc1ccc(CNC(=O)CCNS(=O)(=O)c2ccc3c(c2)oc(=O)n3C)cc1, O=C(Cn1cc(SCc2cccc(Cl)c2)c2ccccc21)N1CCCCC1
